Screens (PubChem BioAssay)
MsrA act = bovine methionine sulfoxide reductase A activation; activation, % at 10.6 µM; purified bovine MsrA, absorbance read-out; AID 602163; 360,000 tested, 0.3% active; in the data active means activation above about 7.5%
MsrA inhibitor = inhibits bovine methionine sulfoxide reductase A; 360,000 tested, 0.75% active; inhibition, % at 15.5 µM; purified bovine MsrA, absorbance read-out; AID 651718; in the data active means inhibition above about 4.5%
PLC-gamma1 inh = inhibitors of human phospholipase C gamma1; 370,000 tested, 0.84% active; inhibition, % at 12.2 µM; purified PLC-gamma1, fluorogenic substrate, fluorescence; AID 720700; P19174
PLC-beta3 inh = inhibitors of human phospholipase C beta3 | 370,000 tested, 0.18% active | inhibition, % at 12.2 µM | Purified PLC-beta3, fluorogenic substrate, fluorescence | Q01970; in the data active means inhibition above about 11%
Target sequence (Q01970 whole entry, looked up): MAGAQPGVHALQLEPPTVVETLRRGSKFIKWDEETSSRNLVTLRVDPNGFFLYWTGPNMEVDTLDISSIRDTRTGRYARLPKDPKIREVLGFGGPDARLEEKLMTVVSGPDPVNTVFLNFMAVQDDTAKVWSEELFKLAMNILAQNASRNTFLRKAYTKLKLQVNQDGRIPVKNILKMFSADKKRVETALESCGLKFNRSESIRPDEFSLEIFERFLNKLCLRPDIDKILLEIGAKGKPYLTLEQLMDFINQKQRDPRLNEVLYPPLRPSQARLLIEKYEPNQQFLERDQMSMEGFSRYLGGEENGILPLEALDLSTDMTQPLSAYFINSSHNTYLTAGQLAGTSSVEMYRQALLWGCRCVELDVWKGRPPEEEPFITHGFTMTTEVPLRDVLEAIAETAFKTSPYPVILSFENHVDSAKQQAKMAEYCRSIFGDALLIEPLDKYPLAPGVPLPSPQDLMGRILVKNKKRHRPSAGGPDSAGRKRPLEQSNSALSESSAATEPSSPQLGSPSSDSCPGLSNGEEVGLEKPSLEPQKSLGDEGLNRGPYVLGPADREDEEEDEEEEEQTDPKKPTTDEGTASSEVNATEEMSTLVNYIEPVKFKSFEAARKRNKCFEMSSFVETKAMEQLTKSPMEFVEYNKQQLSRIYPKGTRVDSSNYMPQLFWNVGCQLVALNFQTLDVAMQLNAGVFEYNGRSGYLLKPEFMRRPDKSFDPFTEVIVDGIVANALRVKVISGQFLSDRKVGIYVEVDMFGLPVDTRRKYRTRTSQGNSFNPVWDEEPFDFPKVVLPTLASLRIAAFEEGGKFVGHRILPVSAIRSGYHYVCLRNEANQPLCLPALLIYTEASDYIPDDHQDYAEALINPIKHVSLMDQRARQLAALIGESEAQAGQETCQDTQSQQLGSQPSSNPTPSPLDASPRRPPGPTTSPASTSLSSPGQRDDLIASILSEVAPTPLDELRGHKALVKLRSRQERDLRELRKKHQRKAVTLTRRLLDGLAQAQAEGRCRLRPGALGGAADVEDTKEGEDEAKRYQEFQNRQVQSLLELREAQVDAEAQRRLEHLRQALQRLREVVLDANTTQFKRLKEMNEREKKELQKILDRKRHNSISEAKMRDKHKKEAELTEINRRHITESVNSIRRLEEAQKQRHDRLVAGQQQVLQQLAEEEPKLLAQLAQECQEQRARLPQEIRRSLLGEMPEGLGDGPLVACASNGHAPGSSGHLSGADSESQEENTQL
PLCgamma1 ctr = PLC-gamma1 inhibition, counter-screen for PLC-beta3 hits; shares compounds with PLC-gamma1 inh; purified PLC-gamma1, fluorogenic substrate, fluorescence; inhibition, % at 12.3 µM; 3,300 tested, 3.1% active; AID 743258
PLCbeta3 conf = confirmation of human PLC-beta3 inhibitors; shares compounds with PLC-gamma1 inh; purified PLC-beta3, fluorogenic substrate fluorescence; inhibition, % at 12.3 µM; 3,300 tested, 1% active; AID 743261; in the data active means inhibition above about 11%
Numbers stand for hits; n = inactive; x = no result shown. The list is not random: actives were taken first. Their share in the collection is about 1.9%. Unless noted, no stated cut-off is given here; in the data, active means inhibition above about 9.5%; inactive means the rest.

SMILES	MsrA act	MsrA inhibitor	PLC-gamma1 inh	PLC-beta3 inh	PLCgamma1 ctr	PLCbeta3 conf
CC1(C2CC2)NC(=O)N(CC(=O)Nc2ccc(OC(F)F)cc2)C1=O (stereo unspecified)	n	n	n	n	x	x
CCCCOCCCNC(=O)c1ccc(OCC)cc1	n	n	10	n	n	n
CCCCOc1cccc(C(=O)Nc2ccc(N3CCN(CC)CC3)cc2)c1	n	n	n	11	n	n
NC(N)=N/N=C(\N=Nc1ccccc1)c1ccc(Cl)cc1	n	n	10	n	n	n
COCCCNC(=O)C[C@H]1C[C@@]2(C(=O)OC)C(=C[C@H](C(C)C)O[C@@H]2C2CC2)N(Cc2ccc(Cl)cc2Cl)C1=O	x	x	10	n	n	n
COc1ccc(NC(=O)CN(c2ccc(OC)c(Cl)c2)S(=O)(=O)c2ccccc2)c(OC)c1	n	n	10.7	n	n	n
CCN(CC)c1c(C)nc2ccc(C(=O)Nc3cc(-c4ccccc4)ccc3OC)cn12	n	n	n	n	x	x
CNC(=O)C1Cc2c(-c3cccc(F)c3)ccnc2O1 (stereo unspecified)	n	n	16	n	n	n
COc1ccc(/C=N/Nc2nnc(Cc3ccc(OC)c(OC)c3)c(=O)[nH]2)cc1OC	n	n	n	10.8	n	n
O=C(N[C@H](C(=O)N1CCC[C@H]1C(=O)NC1CCCC1)c1ccccc1)c1ccc(Cl)cc1Cl	x	n	n	n	x	x
COc1ccc(/C=N/Nc2ccc(C(F)(F)F)cc2[N+](=O)[O-])cc1O	n	n	10.6	n	n	n
CCCCCC(=O)NC1CCCCN(C)C1=O (stereo unspecified)	x	n	n	n	x	x
Cn1nnnc1SCCNC/C=C/c1ccccc1	n	n	n	13	n	n
CN(Cc1cccc2cnccc12)C(=O)CCc1nnc(CCc2ccccc2)o1	n	n	n	n	x	x
Cc1ccc(CNC(=O)CN(c2cccc([N+](=O)[O-])c2)S(C)(=O)=O)cc1	n	n	11	n	n	n
Cc1ccc(CNCC(O)(c2ccccc2)c2ccccc2)cc1	n	n	10.2	n	n	n
COc1ccccc1NC(=O)C(=N\O)/C(C)=N/O	n	n	11	n	n	n
CCCOc1ccc(C2C(=O)N(C3CCCCC3)CC(=O)N2C2CC2)cc1OC (stereo unspecified)	n	n	13	n	n	n
Nc1nccc2c1ncn2C1OC(CO)C(O)C1O (stereo unspecified)	n	n	12	12	n	n
Cc1cc(N2CCN(C(=O)OC(C)(C)C)C[C@@H]2C)ccc1N1C[C@@H](C)O[C@@H](C)C1	x	n	n	n	x	x
c1ccc(CN2CCOCCOCCOCC2)cc1	n	n	n	n	x	x
O=C(NN=C1CCCCCC1)c1cccnc1	n	n	n	n	x	x
COc1ccc(-c2csc(=NCCO)n2-c2ccccc2)cc1	n	n	10.0	n	n	n
C#CCOCCOCCOCCNc1nc(N2CCN(C(=O)[C@H](CCCCN)n3cc([C@@H](N)C(C)CC)nn3)CC2)nc(N2CCN(C(=O)[C@H](CCCCN)n3cc([C@@H](N)C(C)CC)nn3)CC2)n1 (stereo partly specified)	x	x	10	n	n	n
Clc1cc(Cl)c2nc(N3CCCCC3)sc2c1	n	n	9.9	n	n	n
SMILES	MsrA act	MsrA inhibitor	PLC-gamma1 inh	PLC-beta3 inh	PLCgamma1 ctr	PLCbeta3 conf
Cc1cccc(-c2noc(C(C)NC(=O)c3ccco3)n2)c1 (stereo unspecified)	n	n	13.1	n	n	n
CCCC(=O)Nc1sc(C)c(-c2ccc(OC)cc2)c1C#N	n	n	n	n	x	x
Cc1ccc(S(=O)(=O)N2CCOCC2)cc1NC(=O)c1cc2ccccc2oc1=O	n	n	10	n	n	n
C=CCN1C(=O)[C@@H](CC(=O)NCCCOC)[C@]2(C(=O)OC)CCCCC=C12	x	x	n	n	x	x
COCCn1c(C)cc(C(=O)CSc2ccc3ccccc3n2)c1C	n	n	n	n	x	x
O=C(c1ccc(Cl)cc1)N1CCN(c2ccc([N+](=O)[O-])c(NCc3cccnc3)c2)CC1	n	n	n	n	x	x
Cc1cccc(-c2nc3ccccc3c(=O)n2NC(=O)/C=C/c2ccc([N+](=O)[O-])cc2)c1	n	n	n	n	x	x
Cc1ccc(NC(=S)N2CCN(c3ccccn3)CC2)cc1C	n	n	11	n	n	n
O=C(NCc1ccccc1)[C@H]1CCCN1C(=O)[C@H]1CCCN1C(=O)c1ccc(Cl)cc1	x	n	n	n	x	x
CCOC(=O)N[C@@H](Cc1cccnc1)C(=O)N1CCC[C@H]1C(=O)NCCc1ccccc1Cl	x	n	n	n	x	x
CCn1c(O)c(C2=NCCCC2)c2ccccc21	n	n	9.7	n	n	n
C[C@H]1CNCCN1c1ccc(N2CCS(=O)(=O)CC2)c(C#N)c1	x	n	n	n	x	x
CCCCCCCCN1C(=O)[C@@H](CC(=O)NCC2CCCCC2)C[C@@]2(C(=O)OC)C1=C[C@H](C1CCCC1)O[C@@H]2C	x	n	n	n	x	x
CCC(C)NC(=O)CSc1nc2c(sc3ccccc32)c(=O)n1CCCN1CCOCC1 (stereo unspecified)	n	n	9.9	n	n	n
CCc1ccccc1N/C(=N\S(=O)(=O)c1ccccc1)C(F)(F)F	n	n	n	n	x	x
CCOC(=O)CC1C(=O)NCCN1C(=O)c1ccc(Cl)cc1Cl (stereo unspecified)	n	n	17	n	n	n
O=C(Nc1nc(-c2ccc(F)c(F)c2)cs1)Nc1ccc(F)cc1F	n	n	10.0	n	n	n
Cc1cc(C(=O)COC(=O)c2ccccc2O)c(C)n1Cc1cccs1	n	n	n	n	x	x
Cc1ccc(NC(=O)c2nn(C34CC5CC(CC(C5)C3)C4)cc2[N+](=O)[O-])cc1	n	n	12	14	n	11
Cc1cc(=O)oc(C)c1C(=O)NCCNC(=O)c1c(C)cc(=O)oc1C	n	n	n	n	x	x
CCOC(=O)c1cnn(-c2nc(C)cc(C)n2)c1N	n	n	10	n	n	n
Cc1cccc(N=C2NC(=O)/C(=C/c3cccn3C)S2)c1	n	n	n	n	x	x
COc1cccc(/C=N/NC(=S)Nc2cccc(C(=O)O)c2)c1	n	n	n	n	x	x
CCN1C(=O)C(CC(=O)Nc2ccc(OC)cc2)N(CCc2ccc(OC)cc2)C1=S (stereo unspecified)	n	n	n	13.5	n	n
CCC(=O)Nc1nnc(C)s1	n	n	10	n	n	n
COc1ccccc1CNC(=O)c1ccc(NS(=O)(=O)c2cccs2)cc1	n	n	n	n	x	x
Cc1ccc(OCC(=O)N/N=C/c2cccn2C)cc1	n	n	n	n	x	x
COc1cccc(C(=O)NCCN2CCN(c3ccc(Cl)cc3)CC2)c1	n	n	9.9	n	n	n
